# Molecular target: FBXL3
# Assay: pooled miR-30 sensor sort-seq; sequence = guide strand
# Conditions: shRNA
# Further: reference of the scale not given here.
row,Sequence,sensor-assay potency score (higher = more potent)
1,TTTAATAATCTGTTTGATCAGC,-0.685
2,TATCACAAGCTGCTTCAGCTGA,-0.251
3,TACATCACTAAGTTCACTTTGG,0.0732
4,TACTTGGAGAATAATGTCCTGA,0.112
5,TTAATTATAATACATTTGCTTG,-1.08
6,TAACTCTTCATCAAGTGGCCGT,-0.249
7,TTCCTTGCTGCTGTCCACCTTG,-0.442
8,TTGCTTGAAATTAAGGTGCTAT,0.353
9,TACTCTTCTGAATAGTATGGAA,-0.502
10,TATGGAAGTGTGTCTGTCCAGG,-0.66

# Molecular target: FBXO25
# Assay: as above
# Conditions: shRNA
row,Sequence,sensor-assay potency score (higher = more potent)
1,TTCACTAAGCATATACAACGTG,-0.104
2,TATTGAATATTTCTCCATCTTC,-0.493
3,TTCACTTGCTTAGTCATCTGAA,0.836
4,TCTGTCTTAATCCAACTCCATC,-1.72
5,TTGACCACATAATTGAACCTTC,0.213
6,ATATCTTGAATTGCACTTGAGA,-0.85
7,TAGGTCTTGCAGAAGATCTTTG,-0.731
8,TGTGTCTCCGTACTGCTCCTTC,-0.185
9,TCTTAATCCAACTCCATCCAGG,-0.487
10,TAATCCAACTCCATCCAGGAGA,-0.761
11,TCACTAAGCATATACAACGTGG,-0.518
12,TTTTTTTCGATGCATATTCATG,-0.983

# Molecular target: FBXO27
# Assay: as above
# Conditions: shRNA
row,Sequence,sensor-assay potency score (higher = more potent)
1,TTTTCCTCCACCACCCAGCCGT,-0.662
2,TTTTTTAACGTAGACTTTCAGC,-0.574
3,TGATATATTATTCTTACTGTTT,-0.893
4,TTACAGGTCCTTGAGGATCAGG,-1.43
5,AATTTATCTAGAACAGTCTGGT,0.248
6,TGTTGCACCATCCACTTTCGGA,-0.815
7,TTGATGTTGGAGAACACGTGGG,-0.501
8,TCTGGTAGTTTCTAGAACCTGA,0.603
9,TTATCTAGAACAGTCTGGTTGG,0.434
10,TTTATCTAGAACAGTCTGGTTG,0.00929
11,TTTTTTTTTAACGTAGACTTTC,-0.903
12,TTTAACGTAGACTTTCAGCTGC,0.647

# Molecular target: FBXO43
# Assay: as above
# Conditions: shRNA
row,Sequence,sensor-assay potency score (higher = more potent)
1,TTGAACAACAATTTCACGCCAA,0.6
2,TTATCTTGAACAACAATTTCAC,0.0349
3,TTCATGTCCACTATTTTCCTGT,0.372
4,TTATCTATATTATCAAAGCTAC,-0.969
5,TTTGACTGCATGAAGTCACTTC,0.521
6,AACCTTAACATATTCTTCCTGT,0.212
